Experimental findings from PubChem BioAssay (EPA / NIEHS) are described below.

Structures are written as SMILES. Inconclusive results are not listed. Where a structure was tested more than once in an assay, its records may differ in their call. Calls of active or inactive are those of the source. Rule for the calls, unless noted: active = hit-call score of the fitted dose curve at least 0.9, where 1 is the maximum; inconclusive = response in the unintended direction; inactive = score below 0.9.

Assay [1] addresses Retinoic acid receptor RXR-alpha (Homo sapiens) (UniProt P19793). The assay can be described thus: OT_NURR1_NURR1RXRa_1440: Odyssey Thera (OT) 24-hour HEK293T Protein Complementation Assay for Nurr1/retinoid X receptor (RXR) (AID 2283386). In a few lines: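 Fluorescence PCA read-out; HEK293T; 24 h post-dose; bait/prey fused to reporter fragments; gain-of-signal fit vs DMSO negative control.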

Assay [2] deals with Peroxisome proliferator-activated receptor gamma (Homo sapiens) (UniProt P37231). The assay can be described thus: OT_PPARg_PPARgSRC1_0480: Odyssey Thera (OT) 8-hour Protein-Complementation Assay for Peroxisome Proliferator-activated Receptor Gamma / SRC-1 Co-activator (AID 2283387).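 Note: nuclear to cytoplasmic split Venus YFP fluorescence ratio reporting PPARg SRC-1 interaction.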 The gist of the method:
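Protein-fragment complementation in HEK293T: Venus YFP halves (residues 1-158, 159-239, mutated to IFP1/IFP2) fused to PPARg/SRC-1. 8 h exposure; N/C ratio at 488 nm; DMSO negative control.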

Assay [3] has the same target. The experiment in a line: OT_PPARg_PPARgSRC1_1440: Odyssey Thera (OT) 24-hour Protein-Complementation Assay for Peroxisome Proliferator-activated Receptor Gamma/ SRC-1 Co-activator (AID 2283388).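 Note: nuclear to cytoplasmic ratio of reconstituted Venus YFP fluorescence in fixed imaged cells.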 The gist of the method: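 Protein-fragment complementation between PPARg and coactivator SRC-1 was measured by fluorescence imaging in transiently transfected HEK293T cells after 24 h treatment. Signal was quantified as N/C ratio in the 488 nm channel, with DMSO as negative control.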

Read-out in assay [4]: Fatty acid synthase (Homo sapiens) (UniProt P49327)
The experiment in a line: LTEA_HepaRG_FASN: Life Technologies and Expression Analysis (LTEA) Assay for Fatty Acid Synthase (FASN) using HepaRG (AID 2283448; active = hit-call score of the fitted dose curve at least 0.9, where 1 is the maximum; inactive = score below 0.9). As to conditions: mRNA level, 48 h; actives raise or lower the signal. In a few lines:
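HepaRG, 48 h exposure, 8-pt half-log series top 100 uM, 0.5% DMSO vehicle, duplicates. Readout: FASN transcript by Fluidigm qRT-PCR; housekeeping-normalized; bidirectional curve fit vs DMSO baseline.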

Read-out in assay [5]: Cyclin Dependent Kinase Inhibitor 1A (CDKN1A), CDKN1A (gene 1026)
The assay can be described thus: LTEA_HepaRG_CDKN1A: Life Technologies and Expression Analysis (LTEA) Assay for Cyclin Dependent Kinase Inhibitor 1A (CDKN1A) using HepaRG (AID 2283450; active = hit-call score of the fitted dose curve at least 0.9, where 1 is the maximum; inactive = score below 0.9). The conditions noted are these: mRNA level, 48 h; actives raise or lower the signal. In a few lines:
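Read-out is CDKN1A mRNA by TaqMan qRT-PCR, normalized to three housekeeping genes and fitted in both directions against the DMSO baseline. Human HepaRG cells were treated 48 h with test chemicals up to 100 uM in half-log steps, 0.5% DMSO.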

Read-out in assay [6]: Cyclin D1 (CCND1), CCND1 (gene 595)
The experiment in a line: LTEA_HepaRG_CCND1: Life Technologies and Expression Analysis (LTEA) Assay for Cyclin D1 (CCND1) using HepaRG (AID 2283451; active = hit-call score of the fitted dose curve at least 0.9, where 1 is the maximum; inactive = score below 0.9;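 note: differentiated human HepaRG liver cells in serum-free induction medium; TaqMan qRT-PCR transcript level normalised to ACTB GAPDH and POLR2A housekeeping genes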). The conditions noted are these: mRNA level, 48 h; actives raise or lower the signal. The gist of the method: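 HepaRG plated 48 h, medium switched to serum-free induction medium, chemicals added in duplicate (top 100 uM, half-log steps, 0.5% DMSO) for 48 h, cells lysed, RNA measured by TaqMan qRT-PCR.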

Read-out in assay [7]: catalase (CAT), CAT (gene 847)
The assay can be described thus: LTEA_HepaRG_CAT: Life Technologies and Expression Analysis (LTEA) Assay for catalase (CAT) using HepaRG (AID 2283452; active = hit-call score of the fitted dose curve at least 0.9, where 1 is the maximum; inactive = score below 0.9). The conditions noted are these: mRNA level, 48 h; actives raise or lower the signal. The gist of the method:
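Expression of CAT was quantified by TaqMan qRT-PCR with ACTB/GAPDH/POLR2A normalization after 48 h chemical exposure of HepaRG. Eight-point half-log series, top 100 uM, in 0.5% DMSO; gain or loss fitted against vehicle.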

Read-out in assay [8]: flavin-containing dimethylaniline monooxygenases 3 (FMO3), FMO3 (gene 2328)
The assay can be described thus: LTEA_HepaRG_FMO3: Life Technologies and Expression Analysis (LTEA) Assay for flavin-containing dimethylaniline monooxygenases 3 (FMO3) using HepaRG (AID 2283453; active = hit-call score of the fitted dose curve at least 0.9, where 1 is the maximum; inactive = score below 0.9). The conditions noted are these: mRNA level, 48 h; actives raise or lower the signal. In a few lines:
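Eight-point concentration-response in serum-free HepaRG cultures (top 100 uM, 0.5% DMSO, 48 h). Read-out: FMO3 mRNA level normalized to three endogenous control genes, fitted bidirectionally versus vehicle.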

Read-out in assay [9]: Cytochrome P450 (CYP1A1), CYP1A1 (gene 1543)
The experiment in a line: LTEA_HepaRG_CYP1A1: Life Technologies and Expression Analysis (LTEA) Assay for Cytochrome P450 (CYP1A1) using HepaRG (AID 2283454; active = hit-call score of the fitted dose curve at least 0.9, where 1 is the maximum; inactive = score below 0.9). As to conditions: mRNA level, 48 h; actives raise or lower the signal. In a few lines:
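HepaRG, 48 h post-plating switched to serum-free induction medium; 8-pt conc-response (top 100 uM, half-log, 0.5% DMSO), duplicates, 48 h. Lysis in RLT, TaqMan qRT-PCR for CYP1A1; gain or loss vs DMSO.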

Read-out in assay [10]: CFLAR gene, CFLAR (gene 8837)
The assay can be described thus: LTEA_HepaRG_CFLAR: Life Technologies and Expression Analysis (LTEA) Assay for CFLAR gene using HepaRG (AID 2283455; active = hit-call score of the fitted dose curve at least 0.9, where 1 is the maximum; inactive = score below 0.9). As to conditions: mRNA level, 48 h; actives raise or lower the signal. In a few lines: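 Transcript level by qRT-PCR (normalized to ACTB, GAPDH and POLR2A) after 48 h chemical exposure of HepaRG cells, top concentration 100 uM with half-log steps, 0.5% DMSO vehicle, duplicates; fitted bidirectionally against DMSO baseline.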

Chain of Retinoic acid receptor RXR-alpha (Homo sapiens) (P19793 whole entry, looked up, the tested form may be a part): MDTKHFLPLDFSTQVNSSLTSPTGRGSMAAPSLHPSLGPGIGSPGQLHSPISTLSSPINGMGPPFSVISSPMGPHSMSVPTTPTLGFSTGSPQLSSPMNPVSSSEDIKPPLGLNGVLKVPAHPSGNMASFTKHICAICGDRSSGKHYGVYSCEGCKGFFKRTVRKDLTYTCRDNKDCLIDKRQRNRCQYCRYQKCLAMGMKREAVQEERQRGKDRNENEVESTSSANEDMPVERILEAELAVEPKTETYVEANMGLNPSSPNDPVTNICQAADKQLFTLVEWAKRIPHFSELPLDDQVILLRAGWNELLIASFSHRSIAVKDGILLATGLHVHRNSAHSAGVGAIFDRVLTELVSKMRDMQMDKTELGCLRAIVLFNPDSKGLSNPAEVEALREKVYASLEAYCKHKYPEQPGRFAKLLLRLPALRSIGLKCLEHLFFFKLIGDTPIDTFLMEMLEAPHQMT
Chain of Peroxisome proliferator-activated receptor gamma (Homo sapiens) (P37231 whole entry, looked up, the tested form may be a part): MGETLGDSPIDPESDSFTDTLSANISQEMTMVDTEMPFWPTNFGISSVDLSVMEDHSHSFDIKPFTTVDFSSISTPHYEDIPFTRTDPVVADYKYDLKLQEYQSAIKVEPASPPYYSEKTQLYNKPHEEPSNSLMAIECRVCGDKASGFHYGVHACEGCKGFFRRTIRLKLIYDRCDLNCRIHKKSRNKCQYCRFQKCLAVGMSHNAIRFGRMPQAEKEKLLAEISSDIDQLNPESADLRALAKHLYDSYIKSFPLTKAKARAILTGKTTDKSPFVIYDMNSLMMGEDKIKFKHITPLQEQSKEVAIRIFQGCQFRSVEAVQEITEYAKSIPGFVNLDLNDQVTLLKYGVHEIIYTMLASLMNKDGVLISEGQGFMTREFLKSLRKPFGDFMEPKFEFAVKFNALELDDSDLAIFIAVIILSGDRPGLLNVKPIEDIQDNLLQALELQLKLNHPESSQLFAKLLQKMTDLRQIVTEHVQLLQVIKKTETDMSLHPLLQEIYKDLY
Chain of Fatty acid synthase (Homo sapiens) (P49327 whole entry, looked up): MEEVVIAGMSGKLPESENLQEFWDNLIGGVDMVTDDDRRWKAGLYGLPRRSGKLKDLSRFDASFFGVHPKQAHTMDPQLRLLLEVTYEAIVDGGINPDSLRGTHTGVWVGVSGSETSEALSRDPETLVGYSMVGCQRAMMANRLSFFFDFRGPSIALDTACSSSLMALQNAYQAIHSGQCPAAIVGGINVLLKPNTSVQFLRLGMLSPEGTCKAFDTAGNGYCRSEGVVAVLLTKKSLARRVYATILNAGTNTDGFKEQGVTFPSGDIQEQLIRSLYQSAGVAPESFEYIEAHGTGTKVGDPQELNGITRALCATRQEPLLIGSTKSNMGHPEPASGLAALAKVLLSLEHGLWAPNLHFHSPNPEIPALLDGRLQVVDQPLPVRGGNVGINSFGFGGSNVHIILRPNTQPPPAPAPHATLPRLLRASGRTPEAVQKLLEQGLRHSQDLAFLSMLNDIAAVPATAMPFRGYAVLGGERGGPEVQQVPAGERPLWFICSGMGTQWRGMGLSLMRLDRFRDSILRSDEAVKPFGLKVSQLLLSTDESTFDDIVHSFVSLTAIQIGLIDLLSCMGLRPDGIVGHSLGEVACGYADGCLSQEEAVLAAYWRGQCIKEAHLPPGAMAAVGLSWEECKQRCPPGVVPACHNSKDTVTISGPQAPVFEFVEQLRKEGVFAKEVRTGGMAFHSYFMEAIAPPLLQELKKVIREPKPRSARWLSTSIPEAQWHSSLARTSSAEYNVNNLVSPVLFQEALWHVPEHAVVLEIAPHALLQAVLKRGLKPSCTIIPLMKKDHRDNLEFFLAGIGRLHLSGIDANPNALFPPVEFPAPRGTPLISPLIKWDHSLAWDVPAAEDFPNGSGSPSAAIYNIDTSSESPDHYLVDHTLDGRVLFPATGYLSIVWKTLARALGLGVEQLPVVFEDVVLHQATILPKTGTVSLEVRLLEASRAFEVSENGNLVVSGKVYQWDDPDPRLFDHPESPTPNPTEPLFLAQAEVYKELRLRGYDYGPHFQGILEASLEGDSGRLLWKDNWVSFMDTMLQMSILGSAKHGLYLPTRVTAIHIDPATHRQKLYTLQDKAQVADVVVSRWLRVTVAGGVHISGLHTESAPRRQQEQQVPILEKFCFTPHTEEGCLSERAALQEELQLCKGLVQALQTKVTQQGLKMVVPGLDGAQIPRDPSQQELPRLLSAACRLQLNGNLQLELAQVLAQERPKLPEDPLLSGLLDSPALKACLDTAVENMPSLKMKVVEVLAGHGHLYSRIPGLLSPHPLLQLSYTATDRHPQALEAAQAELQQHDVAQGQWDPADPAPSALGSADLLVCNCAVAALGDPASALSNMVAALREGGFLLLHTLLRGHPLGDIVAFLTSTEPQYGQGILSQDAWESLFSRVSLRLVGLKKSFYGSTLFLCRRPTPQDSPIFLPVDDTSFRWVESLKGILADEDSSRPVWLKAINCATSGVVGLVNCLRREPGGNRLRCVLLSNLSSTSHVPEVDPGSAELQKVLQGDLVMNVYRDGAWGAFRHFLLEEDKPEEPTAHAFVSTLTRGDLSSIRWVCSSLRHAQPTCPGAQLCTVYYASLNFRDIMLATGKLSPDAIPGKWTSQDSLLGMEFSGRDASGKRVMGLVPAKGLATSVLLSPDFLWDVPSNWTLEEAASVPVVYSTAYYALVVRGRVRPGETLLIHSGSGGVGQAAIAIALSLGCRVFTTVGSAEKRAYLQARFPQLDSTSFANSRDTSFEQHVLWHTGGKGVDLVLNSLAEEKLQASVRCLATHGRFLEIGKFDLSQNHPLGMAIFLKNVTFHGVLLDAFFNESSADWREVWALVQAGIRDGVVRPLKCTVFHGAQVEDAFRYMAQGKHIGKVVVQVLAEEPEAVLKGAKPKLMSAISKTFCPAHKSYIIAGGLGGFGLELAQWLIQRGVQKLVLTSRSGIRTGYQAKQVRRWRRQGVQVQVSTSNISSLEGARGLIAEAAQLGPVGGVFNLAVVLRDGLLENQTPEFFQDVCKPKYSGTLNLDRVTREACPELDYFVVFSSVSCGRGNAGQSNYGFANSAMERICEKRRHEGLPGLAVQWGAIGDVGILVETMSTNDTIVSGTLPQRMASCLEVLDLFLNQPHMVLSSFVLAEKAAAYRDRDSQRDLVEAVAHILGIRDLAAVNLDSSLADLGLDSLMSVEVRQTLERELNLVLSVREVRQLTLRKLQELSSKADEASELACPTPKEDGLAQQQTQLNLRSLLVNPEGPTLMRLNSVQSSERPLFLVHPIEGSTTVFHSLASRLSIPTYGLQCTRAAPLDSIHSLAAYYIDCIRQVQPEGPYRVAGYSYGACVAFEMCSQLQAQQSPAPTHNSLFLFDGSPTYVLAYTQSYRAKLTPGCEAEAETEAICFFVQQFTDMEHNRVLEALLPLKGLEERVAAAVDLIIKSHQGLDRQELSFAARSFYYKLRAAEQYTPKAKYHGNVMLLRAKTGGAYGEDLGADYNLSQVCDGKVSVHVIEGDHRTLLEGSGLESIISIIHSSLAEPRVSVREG

Take `CCOC(=O)Nc1cccc(OC(=O)Nc2ccccc2)c1`: the result in assay [1], in [2] and in assay [3] was inactive.
With `CC(=O)c1cc(C(C)(C)C)cc2c1CCC2(C)C`, in [1], the AC50 was 86.9 µM (active). Besides, the compound was called inactive in assay [2] and in [3].
Turning to `CNC(=O)O/N=C/C(C)(C)S(C)=O` (stereo unspecified), the outcome in [1], in assay [2] and in assay [3] was inactive.
Turning to `COc1cc(OC)nc(NC(=O)NS(=O)(=O)c2ncccc2C(=O)N(C)C)n1`, the result in assay [1], in [2] and in assay [3] was inactive.
Consider `COP(=O)(OC)OC`, for which the result in [1], in [2] and in assay [3] was inactive.
Consider `O=C1CCCN1`, for which the outcome in assay [1] and in assay [2] was inactive.
For the compound `Clc1ccc(C2(Cn3cncn3)CC(Br)CO2)c(Cl)c1` (stereo unspecified), the outcome in assay [1], in assay [2] and in [3] was inactive.
For `ClC(Cl)=C(Cl)C(Cl)=C(Cl)Cl`, the outcome in assay [1], in [2] and in [3] was inactive.
Take `CCC1(c2ccc(N)cc2)CCC(=O)NC1=O` (stereo unspecified): the compound was called inactive in assay [1], in [2] and in [3].
On to `N#CN=C(N)N`, for which the call in [1], in [2] and in assay [3] was inactive.
`CCCCCCCCc1ccc(O)cc1`: the AC50 in assay [1] is 57.4 µM (active); in [6], 0.346 µM (active). The outcome in [1], in assay [2], in assay [3], in assay [4], in assay [5] and in assay [7] was inactive. Also, the result in [8], in assay [9] and in [10] was inactive.
`O=C/C=C/c1ccccc1`: the compound was called inactive in assay [1], in assay [2] and in assay [3].
Turning to `O=C(NCO)NCO`, the compound was classed as inactive in assay [1], in [2] and in [3].
For the compound `Clc1ccc(COC(Cn2ccnc2)c2ccc(Cl)cc2Cl)cc1` (stereo unspecified), in [1], the AC50 was 11.6 µM (active). For the same compound, the call in assay [2] and in assay [3] was inactive.
Turning to `COC(=O)c1sccc1S(=O)(=O)NC(=O)Nc1nc(C)nc(OC)n1`, the compound was classed as inactive in assay [1], in assay [2] and in [3].
As for `CC(=O)C=C(C)C`, the call in assay [1], in [2] and in assay [3] was inactive.
As for `O=S(=O)(c1ccc(Cl)cc1)c1ccc(Cl)cc1`, the compound was classed as inactive in [1], in [2] and in [3].
For the compound `CCC[CH2][Sn]([CH2]CCC)([CH2]CCC)[O]C(=O)c1ccccc1`, the result in assay [1] and in assay [2] was inactive. Also, the half-maximal activity concentration (AC50) in assay [3] is 0.0331 µM (active).
Regarding `OCC(O)CCl` (stereo unspecified), the result in assay [1], in assay [2] and in assay [3] was inactive.
Regarding `Cl/C=C/Cl`, in assay [1], the result was inactive.
With `c1cc[c]([Hg][c]2ccccc2)cc1`, the AC50 was 63.4 µM (active) in assay [1] and 50 µM (active) in assay [3]. Further, the call in [2] was inactive.
`CNC`: the compound was called inactive in assay [1], in assay [2] and in assay [3].
